# Compounds with a hit are over-represented: about 2.4% of the library has one in this group of screens.
# D2 ag-1: activates the human D2 dopamine receptor. P14416. DiscoveRx PathHunter D2 beta-arrestin, luminescence, 90 min; 100% = 57 uM dopamine signal. activation, % (concentration not given with the values). 0.084% of 360,000 active. AID 624465; in the data active = activation above about 40%; inconclusive = between about 15% and that limit
# Target sequence (P14416 whole entry, looked up): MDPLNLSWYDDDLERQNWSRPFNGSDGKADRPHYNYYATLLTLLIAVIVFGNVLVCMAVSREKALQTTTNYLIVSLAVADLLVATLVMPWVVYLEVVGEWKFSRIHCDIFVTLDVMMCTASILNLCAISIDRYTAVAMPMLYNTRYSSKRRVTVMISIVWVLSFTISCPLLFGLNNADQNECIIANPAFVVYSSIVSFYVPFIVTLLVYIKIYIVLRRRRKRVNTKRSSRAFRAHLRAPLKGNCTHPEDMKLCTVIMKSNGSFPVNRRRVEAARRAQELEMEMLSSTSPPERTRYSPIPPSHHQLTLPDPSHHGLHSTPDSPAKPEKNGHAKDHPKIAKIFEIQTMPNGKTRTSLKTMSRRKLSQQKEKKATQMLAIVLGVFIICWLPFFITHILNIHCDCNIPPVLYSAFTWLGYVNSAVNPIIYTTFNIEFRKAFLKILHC
#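 Agonist mode: compounds alone added to overnight-plated D2 PathHunter cells for 90 min at 37 C, with 57 uM final dopamine (EC100) defining full response. Beta-arrestin recruitment detected by chemiluminescent reagent, read after 1 h at ambient temperature.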
# D2 PAM-1: potentiates the human D2 dopamine receptor allosterically; DiscoveRx D2 beta-arrestin cells, luminescence, 90 min; 100% = 57 uM dopamine signal; potentiation, % (concentration not given with the values); 0.23% of 360,000 active; AID 624464; in the data active = potentiation above about 50%; inconclusive = mostly about 30% to 49%
#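 PathHunter D2 cells, attached overnight at 37 deg C, received compound in DMSO plus dopamine at EC20 (50 nM final) for 90 min at 37 deg C. Beta-arrestin recruitment was read as luminescence after 1 h with detection reagent at ambient temperature.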
# D2 PAM-2: positive allosteric modulators of human D2 dopamine receptor; HEK293 T-REx D2, calcium flux, EC20 dopamine potentiation; potentiation, % at 10 µM; 0.34% of 340,000 active;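 active = potentiation over 3 SD above the plate norm, cut at about 30% in these data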; also: 0% is about no effect
#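 Calcium flux readout, no-wash dye, 1 read/s. Inducible HEK293 Trex D2 line, overnight 30 C. Compound alone 180 s (agonist flags), then EC20 dopamine, another 180 s to score potentiation.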
# D2 ag-2: activates the human D2 dopamine receptor. HEK293 T-REx D2 cells, calcium flux agonist mode. AID 485358. 0.53% of 340,000 active. P14416. activation, % at 2 µM;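 active = activation over 3 SD above normal in the single-dose calcium agonist read, cut at about 30% in these data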; also: 0% is about no effect
#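 Agonism scored from kinetic calcium signal (1 read/sec, 180 s) following compound pin transfer, after a 10 s baseline. Cells: HEK293 Trex line expressing inducible D2 receptor coupled to calcium, dye-loaded after overnight culture at 30 C.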
# D2 antagonist: D2 dopamine receptor (human) antagonism | P14416 | 2% of 340,000 active | HEK293 TREx D2 cells, calcium flux, dopamine EC80 | inhibition, % at 10 µM; in the data active = inhibition above about 30%; inactive = below that, where a call was filed; also: 0% is about no effect
#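 Tetracycline-induced HEK293 T-REx cells expressing D2 force-coupled to calcium signalling were dye-loaded, exposed to compound for 180 s, then challenged with an EC80 of dopamine; calcium flux was followed kinetically for a further 180 s.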
# * = called active by the depositor; ? = inconclusive; · = not tested or not shown.
SMILES,D2 ag-1,D2 PAM-1,D2 PAM-2,D2 ag-2,D2 antagonist
CC(C)(C)c1ccc(-c2cn(-c3ccc(Br)cc3)c3[n+]2CCCS3)cc1,-1,-10,-13,1,42*
CCN(Cc1ccccc1)C(=O)C1CCN(Cc2ccc(SC)cc2)CC1,4,-22,-7,0,81*
COc1ccccc1C(=O)Nc1nc(-c2ccc(S(=O)(=O)N3CCOCC3)cc2)cs1,9,56*,5,1,2
O=C(NCc1cccc(F)c1)c1ccc2nc(N3CCCCC3)sc2c1,·,·,3,·,·
Cc1ccc(-n2nnnc2SCc2ccc(C(=O)O)cc2)cc1C,-1,10,-8,1,30*
CCn1cnc2sc(C(=O)N(Cc3ccc(N(C)C)cc3)Cc3ccco3)c(C)c2c1=O,1,5,2,1,32*
CN(C)CCOCCOc1ccc(Cl)cc1C(C)(C)C,-5,-10,-17,0,64*
COc1cccc(-c2nnc(SCC(=O)N(C(C)C)C(C)C)o2)c1,-2,-11,31*,0,-1
COc1cc(N=c2c([N+](=O)[O-])nn(-c3ccc4c(c3)OCCO4)n2O)cc(OC)c1,9,68*,-2,1,1
CS(=O)(=O)Nc1cccc(C2=NN(S(=O)(=O)c3ccc(F)cc3)C(c3cccs3)C2)c1 (configuration not stated),-4,-8,-8,4,31*
Cc1ccc(CCNC(=O)c2cnc3c(C)cccn3c2=O)cc1,·,·,7,·,·
Cc1ccc(-c2onc(C)c2C)cc1S(=O)(=O)Nc1ccc(Cl)cn1,·,·,-2,0,·
Cc1ccc(C)c(-n2nnc(-c3nc(-c4ccccc4C)no3)c2C)c1,·,·,2,·,·
CC(C)(Oc1ccc(Cl)cc1)C(=O)N1CCN(c2ccccn2)CC1,-3,-20,2,-1,43*
Cc1ccc(Cl)cc1NC(=O)Cn1c(=O)n(CCCS(=O)(=O)C2CCCCC2)c(=O)c2ccccc21,·,·,-6,0,·
COc1cc(NC(=O)c2nnn(CC(=O)Nc3cc(C)ccc3C)c2N)cc(OC)c1,·,·,-4,1,·
CCOC(=O)C1CCCN(Cc2c(Cl)cccc2Cl)C1 (configuration not stated),-3,-13,0,0,-10
O=C(COC(=O)/C=C/c1ccc(S(=O)(=O)N2CCOCC2)cc1)NCc1ccc(Cl)cc1,-5,-14,-15,1,47*
Cc1ccc(-c2c(C(=O)N3CCN(c4cccc(C)c4)C(C)C3)oc(=O)c3ccccc23)cc1 (configuration not stated),·,·,-1,0,·
COC(=O)COc1ccc2c(-c3cccc([N+](=O)[O-])c3)cc(=O)oc2c1,1,19,-7,1,50*
c1ccc2sc(-c3ccc4c(c3)OCO4)nc2c1,0,-12,31*,0,11
CCc1ccc(N2CC(C(=O)Nc3nc4ccc(S(C)(=O)=O)cc4s3)CC2=O)cc1 (configuration not stated),-2,-3,-11,0,37*
COc1ccc(S(=O)(=O)N(CC(=O)Nc2ccc3c(c2)OCO3)c2ccc(C)cc2)cc1,·,·,-10,-1,·
Cc1nnc(N2CCCC(C(=O)NCCc3ccc(Cl)cc3)C2)c2nn(-c3ccccc3)c(C)c12 (configuration not stated),·,·,·,0,·
COc1ccc(-c2nnn3c2nc(NCCc2ccc(OC)c(OC)c2)c2ccccc23)cc1,·,·,-8,-1,·
SMILES,D2 ag-1,D2 PAM-1,D2 PAM-2,D2 ag-2,D2 antagonist
O=C1CCC(=O)N1CCC(c1ccc(F)cc1)c1ccco1 (configuration not stated),-1,-17,9,2,17
COC(=O)c1sccc1NC(=O)Cc1ccc(Br)cc1,2,-8,-6,-1,42*
Cc1ccc(NC(=O)CCC(=O)c2ccccc2)cc1,0,-7,·,·,·
Cc1ccc2nc(-c3ccc(NC(=O)COc4ccc(Cl)c(C)c4)cc3)sc2c1,·,·,15,1,·
Cc1ccc(NC(=O)CN2C(=O)c3ccccc3C2=O)nc1,-7,-6,-6,0,-8
CCS(=O)(=O)c1ccc(O)c(NC(=O)/C=C/c2ccccc2)c1,-5,-14,-12,0,9
CCOC(=O)c1c(C)oc2nc(C)nc(N3CCN(c4cccc(C)c4C)CC3)c12,·,·,-4,-1,·
Cc1nn(C(=O)c2cc3sccc3[nH]2)c(C)c1C,0,-3,-3,0,34*
Cc1ccc(-n2c(=O)c3c(c4cc(C)ccc4n3C)n(Cc3ccc(F)cc3)c2=O)cc1,·,·,1,·,·
COc1ccc(NC(=O)c2cccs2)cn1,-5,-4,-7,0,9
CC(=O)N1c2ccc(S(=O)(=O)N(C)CC(=O)N3CCCC3)cc2CC1C (configuration not stated),-2,-7,42*,0,-23
C/C=C(\C)CN1CCc2cc(OC)c(OC)cc2C1,1,-15,31*,0,-5
O=c1c2c(nc(NCCO)n1CC1CCCCC1)-c1ccccc1CC21CCCC1,-4,-4,16,1,8
COc1ccc(Nc2cc(C(=O)NCc3ccccc3)c3ccccc3n2)cc1OC,·,·,·,0,·
COc1ccc(CCNC(=O)CCn2cccc2)cc1OC,1,-7,-9,0,1
CC1CCCCC1NC(=O)C1CCN(c2c3c(nc4ncnn24)CCC3)CC1 (configuration not stated),-4,0,-2,-2,34*
OC(COc1ccccc1)CN1CCN(CC(O)COc2ccccc2)CC1 (configuration not stated),-4,-4,0,1,30*
CC(NC(=O)[C@H](C)NC(=O)c1ccco1)c1ccc(S(N)(=O)=O)cc1 (some centres not stated),-5,-3,-10,1,14
O=C(CCC(=O)N1CCc2ccccc21)Nc1ccccc1,-2,-10,-9,0,36*
COc1ccc(C(CNC(=O)C(C)Oc2ccc(Br)cc2)N2CCCCC2)cc1 (configuration not stated),-5,-6,-22,1,78*
O=C(Nc1cccc(F)c1)Nc1cnccn1,1,-9,11,1,-13
Cc1ccc(NC(=O)COC(=O)c2cccc3c2C(=O)c2ccccc2C3=O)c(C)c1,10,56*,-9,-1,-16
O=C1C2CCCN2C(c2cccc(Br)c2)N1c1ccc(F)cc1 (configuration not stated),0,-2,-6,-1,38*
COc1ccc(-c2cc(C(F)(F)F)nc(N3CCN(C)CC3)n2)cc1,-2,-39,-18,0,39*
